Sampled rows, rich in hits. Any-hit rate of the full collection: about 2.7%.
PREPL inh: inhibitors of human prolyl oligopeptidase-like enzyme PREPL; AID 2751; inhibition, % at 5.96 µM; actives 0.68% (n = 320,000); recombinant PREPL, fluorescence polarization activity-based probe; in the data active = inhibition above about 43%;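 note: 0% = enzyme with DMSO and 100% = wells lacking enzyme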
TMEM16A inh: blocks the mouse calcium-activated chloride channel TMEM16A | normalized B-score (activity score, 25-100; higher = stronger inhibition) at 10 µM | actives 1.2% (n = 310,000) | Q8BHY3 | HEK293 TMEM16A/YFP iodide influx fluorescence, ionomycin | AID 588511;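 active = ratio plate-corrected score three or more library SD toward inhibition, starting fluorescence score within five deviations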;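 note: score derived from kinetic fluorescence span divided by baseline fluorescence per well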
PP5 primary: blocks human protein phosphatase 5 activity; AID 1987; purified PP5c, OMFP substrate fluorescence; P53041; actives 0.18% (n = 320,000); inhibition, % at 6.7 µM;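 active = inhibition above the campaign's mean inhibition across all tested compounds plus 3 SD, cut at about 9.5% in these data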;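 note: 0% = DMSO only and 100% = 100 µM cantharidin control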
DNA FID counter: counter-screen for HCV NS3 helicase inhibitors: DNA intercalator displacement; DNA fluorescent intercalator displacement, fluorescence; inhibition, % at 7.9 µM; actives 0.17% (n = 290,000); AID 1845; in the data active = inhibition above about 37%;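 note: 0% = vehicle and 100% = reference compound; higher means more ethidium bromide displaced from hairpin DNA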
ANO1 activ: mouse TMEM16A channel activation, primary screen. actives 0.3% (n = 340,000). HEK293 TMEM16A/YFP-H148Q/I152L, iodide quench fluorescence; stronger effect = lower value. Q8BHY3. AID 623877. B-score at 10 µM;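 active = fluorescence-ratio B-score plate-corrected deviation score at least 3 library SD below zero, with starting fluorescence score within 5 deviations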;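 note: channel opened by trigger with iodide after compound preincubation; score built on the fluorescence ratio of max minus min over baseline; more negative score means more quench and so TMEM16A activation or potentiation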
PP1 inh: blocks human PP1-alpha phosphatase, a PP5 counter-screen. purified PP1alpha, OMFP fluorescence. inhibition, % at 6.7 µM. actives 0.9% (n = 320,000). AID 2235;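 active = inhibition above the mean inhibition of all tested compounds plus 3 SD, computed separately for each screening campaign, cut at about 15% in these data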
Target sequence (P62136 whole entry, looked up): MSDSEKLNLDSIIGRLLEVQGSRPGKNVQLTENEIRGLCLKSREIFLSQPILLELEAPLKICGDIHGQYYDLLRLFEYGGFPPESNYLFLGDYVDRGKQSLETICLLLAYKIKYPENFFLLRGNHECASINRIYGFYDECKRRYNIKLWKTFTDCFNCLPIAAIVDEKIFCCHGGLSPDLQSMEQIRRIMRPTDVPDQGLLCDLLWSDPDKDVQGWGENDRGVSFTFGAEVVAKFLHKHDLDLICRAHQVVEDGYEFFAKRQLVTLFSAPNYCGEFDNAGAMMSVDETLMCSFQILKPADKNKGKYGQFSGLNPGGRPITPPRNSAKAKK
TMEM16A reconf: reconfirmed blocker of mouse TMEM16A calcium-activated chloride channel. shares compounds with TMEM16A inh. HEK293 TMEM16A/YFP-H148Q, iodide quench fluorescence; ionomycin added to raise cell calcium. inhibition, % at 10 µM. actives 39% (n = 2,300);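 active = mean duplicate percent inhibition, scaled so buffer wells are 0 and the reference blocker 100, over three buffer SD above buffer mean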
HEK293 Ca mobil: calcium mobilization counter-screen hit for TMEM16A inhibitor series; shares compounds with TMEM16A inh; actives 2% (n = 2,300); calcium response (% of ionomycin), % at 10 µM; TMEM16A/YFP HEK293, Fluo4 calcium mobilization;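 active = duplicate-averaged calcium signal over 20% of the ionomycin maximum, relative to buffer baseline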;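 note: each well's signal is peak minus trough fluorescence divided by its pre-addition baseline; 0% = buffer wells and 100% = ionomycin wells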
YFP-HEK293 quench: parental YFP-HEK293 iodide quench counter-screen activity | shares compounds with TMEM16A inh | 2,300 tested, under 10 active | ionomycin | YFP ratio F(max-min)/F0 at 10 µM;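 active = yellow fluorescent protein signal ratio exceeding the buffer control mean by over 5 SD of those controls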;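 note: ratio is mean of duplicate wells from kinetic YFP trace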
ClC-1 rat inh: rat ClC-1 inhibition, TMEM16A specificity screen. shares compounds with TMEM16A inh. CHO ClC-1-YFP, iodide influx fluorescence quench; iodide control reads 0, buffer control 100. ratio percent, % at 10 µM. 2,300 tested, under 10 active. AID 652236;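 active = duplicate-mean ratio percent above the mean of iodide-only control wells, which defines zero, plus 5 of their SD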;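 note: higher percent means stronger block of ClC-1 iodide influx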
* hit, by the source's call; i = inactive; · = no result given; ! = not active in a repeat.

SMILES	PREPL inh	TMEM16A inh	PP5 primary	DNA FID counter	ANO1 activ	PP1 inh	TMEM16A reconf	HEK293 Ca mobil	YFP-HEK293 quench	ClC-1 rat inh
N#CC(C#N)=c1ccc2c(c1)N1C3=C(CCCC3)CC3CCCCC31N=2 (stereo not drawn)	19.4	25*	2.0	4.8	i	-1.6	i	i	-0.855	-1.0
COc1ccc(OCC(=O)NC(=S)Nc2ccccc2F)cc1	-5.3	i	3.6	-1.9	i	0.3	·	·	·	·
CCCn1nnnc1NCc1ccccc1OCc1ccc(F)cc1	14.9	i	0.6	-19.4	i	0.3	i	i	-1.08	-7.0
Cc1ccc(Cl)cc1N1CCN(C(=O)c2cc3c(=O)[nH]c4ccccc4c3n2C)CC1	-17.1	25*	-0.6	-2.5	i	-5.4	37.5%*	i	-0.975	-31.5
COCCCn1c(SCC(=O)NC2CCCC2)nnc1-c1ccncc1	12.3	i	2.1	-3.8	i	1.1	·	·	·	·
COCc1c(C(=O)N(C)Cc2ccccc2N2CCCC2)oc2ccccc12	·	·	·	·	i	·	·	·	·	·
Cc1ccc2c(c1)N(C(=O)CCC(=O)NCCCN1CCOCC1)CCO2	5.5	i	0.9	0.1	i	-1.7	·	·	·	·
CCOC(=O)C1CCN(CC(O)COc2ccc(S(=O)(=O)N3CCCC3)cc2[N+](=O)[O-])CC1 (stereo not drawn)	·	·	·	·	i	·	·	·	·	·
Cc1ccc(NS(=O)(=O)c2cccc(C(=O)Nc3cc(C)on3)c2)cc1	0.1	25*	2.5	-10.4	-5.28*	-0.3	i	i	-1.07	-12.5
COCCNC(=O)c1ccc2c(=O)n(Cc3ccco3)c(SCC(=O)NC3CCCCC3)nc2c1	1.0	i	0.3	-3.9	i	-0.7	i	i	-1.02	-5.5
CN(Cc1ccccc1)C(=O)COc1cc(=O)n(C)c2ccccc12	-4.7	i	-0.2	-17.0	i	3.5	i	i	-0.846	-4.5
Clc1ccc(N(CC2CO2)CC2CO2)cc1 (stereo not drawn)	·	·	·	·	i	·	·	·	·	·
CCCc1cc(C(=O)NCc2ccccc2)no1	27.8	100*	-1.6	-0.7	i	-2.1	i	i	-1.17	-7.5
CC(C)(C)c1cccc(Cn2nnc3ccccc32)c1O	-6.3	100*	4.3	·	i	-5.0	24.5%*	i	-1.04	-25.0
Cn1nc(C(F)(F)F)c(C#N)c1N1CCN(c2ccc(F)cc2)CC1	-8.8	25*	2.4	-3.1	i	-1.0	i	i	-1.31	-11.5
CSc1ccc(CN(C)C(=O)COc2ccc(C(=O)c3ccccc3)cc2)cc1	-0.6	100*	6.4	-38.7	i	3.8	i	i	-1.33	-7.0
CCN(CC)S(=O)(=O)c1cccc(NC(=O)COC(=O)c2cccs2)c1	1.0	25*	-3.7	-13.9	i	-3.8	i	i	-0.953	-6.5
COc1ccc(Cn2nnnc2C(c2cccs2)N2CCCCCC2)cc1 (stereo not drawn)	12.3	100*	-0.1	-18.1	i	2.8	i	i	-0.976	-9.0
FC(F)(F)c1cnc(N2CCCN(C(=S)Nc3ccccc3)CC2)c(Cl)c1	13.0	100*	5.8	-12.7	i	3.2	33.0%*	i	-0.853	-8.0
Cc1ccc(C)c(N2CCN(S(=O)(=O)c3ccc4c(c3)CC(C)N4C(=O)C3CC3)CC2)c1 (stereo not drawn)	-0.3	i	0.4	-6.1	i	-2.0	i	i	-1.15	-15.0
COc1ccc(C2CC(c3ccccc3)=NN2S(=O)(=O)c2ccccc2)cc1 (stereo not drawn)	14.1	i	0.9	-18.2	i	0.8	55.0%*	i	-0.845	2.0
Cc1nn(CC(=O)NCC(C)c2ccccc2)c(=O)c2cc(-c3ccccc3)nn12 (stereo not drawn)	-53.5	i	-0.1	-41.7	i	3.0	·	·	·	·
COc1cc(/C=C2/CCC/C(=C\c3cc(O)c(OC)c(Cl)c3)C2=O)cc(Cl)c1O	7.2	i	4.5	1.9	i	2.1	i	i	-0.782	-38.0
CC12CC(c3ccccc3O1)N(C(=O)c1ccco1)C(=S)N2c1ccc(F)cc1 (stereo not drawn)	7.3	i	2.8	-10.9	i	3.1	i	i	-1.23	3.5
Cc1cc(NC(=O)C(C)SCC(=O)OC(C)C(=O)Nc2ccc(F)cc2Cl)no1 (stereo not drawn)	15.4	i	-0.6	·	i	-4.6	·	·	·	·
SMILES	PREPL inh	TMEM16A inh	PP5 primary	DNA FID counter	ANO1 activ	PP1 inh	TMEM16A reconf	HEK293 Ca mobil	YFP-HEK293 quench	ClC-1 rat inh
Cc1noc(C)c1COC(=O)c1cccc(S(=O)(=O)N2c3ccccc3CC2C)c1 (stereo not drawn)	-9.5	100*	0.6	-26.2	i	4.6	25.0%*	i	-1.03	-18.5
CCOC(=O)C1=C(COC(=O)COc2ccc(OCC)cc2)NC(=O)NC1C (stereo not drawn)	-11.1	i	1.0	·	i	-6.2	·	·	·	·
O=[N+]([O-])c1ccc2c(c1)C(=NO)c1cc(Cl)c(Cl)cc1-2	·	·	·	·	i	·	·	·	·	·
CCOC(=O)C(NC(=O)c1ccccc1Cl)(Nc1ccc(C)c(C)c1)C(F)(F)F (stereo not drawn)	2.8	i	-1.4	-1.0	i	-3.5	·	·	·	·
Cc1cc(C)c(C(N)=O)c(SCC(=O)c2cc(C)n(-c3cc(C)on3)c2C)n1	18.2	·	·	·	i	·	·	·	·	·
COc1ccc(C(=O)C[n+]2ccc3c(c2)nc(-c2ccccc2)n3C)cc1	26.6	i	-3.6	10.7	i	-2.6	·	·	·	·
CCN(CC)S(=O)(=O)c1ccc(S(=O)(=O)NCC2CCCO2)cc1 (stereo not drawn)	-5.9	i	-1.2	-6.2	i	-3.1	·	·	·	·
Cc1ccc(NC(NC(=O)c2cccs2)C(Cl)(Cl)Cl)cc1C (stereo not drawn)	-8.9	100*	3.1	0.0	i	-0.9	28.5%*	i	-1.21	-9.5
CCOC(=O)c1sc(NC(=O)c2ccncc2)c(C#N)c1C	13.3	25*	2.5	-0.3	i	0.3	35.0%*	i	-1.09	-23.0
COc1cc(C#Cc2c(-c3cncn3C)n(C)c3ccc(-c4cnc(N5CCOCC5)nc4)cc23)cc(OC)c1	33.2	·	·	·	i	·	·	·	·	·
